From PubChem BioAssay AID1159580 (chemical genetic matrix, 2015)
Where “and” joins values, the source holds several entries; their conditions need not be identical. Equal values may be shown once. The campaign covered roughly 5,500 compounds. About 2,000 (36%) were called active. Not shown: some 18% with an inconclusive outcome. Cut-off read from the data, not from the text of the source: active = normalized growth mostly below about 0.91 (no sharp cut-off); inconclusive = no clear call, values can overlap the other calls; inactive = mostly above about 0.92. The list shows a part of the results.

Assay: chemical genetic growth profiling, strain panel (AID 1159580);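 note: tested at 20 µM; growth read once vehicle control cultures reached saturation at 30 °C; 1 = growth at the plate median or of vehicle wells; lower values mean less growth of the strain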
Details: S. cerevisiae deletion strains, growth OD

Measured: normalized growth

CCn1cc(C(=O)O)c(=O)c2cc(F)c(N3CCNC(C)C3)c(F)c21 (centres undefined)
inactive: locus YAL013W, strain DEP1, active compounds read low 0.989 | locus YAL021C, strain ccr4, active compounds read low 0.957 | locus YAL026C, strain drs2, active compounds read low 0.974 | locus YAL030W, strain snc1, active compounds read low 0.988 | locus YAL040C, strain CLN3, active compounds read low 0.984 | locus YBL061C, strain skt5, active compounds read low 0.962 | locus YBR009C, strain hhf1, active compounds read low 1.01 | locus YBR021W, strain FUR4, active compounds read low 0.982 | locus YBR023C, strain chs3, active compounds read low 0.986 | locus YBR171W, strain sec66, active compounds read low 0.975 | locus YBR229C, strain ROT2, active compounds read low 1 | locus YBR231C, strain swc5, active compounds read low 0.997 | locus YBR279W, strain paf1, active compounds read low 0.975 | locus YCL011C, strain gbp2, active compounds read low 0.971 | locus YCL016C, strain dcc1, active compounds read low 0.958 | locus YCL029C, strain bik1, active compounds read low 0.979 | locus YCL061C, strain MRC1 (second series), active compounds read low 0.997 | locus YCL061C, strain MRC1, active compounds read low 0.993 | locus YCL069W, strain vba3, active compounds read low 0.975 | locus YCR088W, strain abp1, active compounds read low 0.964 | locus YDL005C, strain med2, active compounds read low 0.97 | locus YDL035C, strain GPR1, active compounds read low 0.978 | locus YDL040C, strain nat1, active compounds read low 0.981 | locus YDL074C, strain BRE1, active compounds read low 1.02 | locus YDL101C, strain DUN1, active compounds read low 0.995 | locus YDL134C, strain PPH21, active compounds read low 0.985 | locus YDL185W, strain tfp1, active compounds read low 0.963 | locus YDL192W, strain arf1, active compounds read low 0.992 | locus YDR001C, strain nth1, active compounds read low 0.974 | locus YDR069C, strain doa4, active compounds read low 0.989 | locus YDR101C, strain arx1, active compounds read low 0.988 | locus YDR137W, strain rgp1, active compounds read low 0.949 | locus YDR150W, strain NUM1, active compounds read low 0.996 | locus YDR159W, strain sac3, active compounds read low 0.949 | locus YDR162C, strain NBP2, active compounds read low 0.98 | locus YDR195W, strain ref2 0.997 | locus YDR297W, strain sur2, active compounds read low 0.978 | locus YDR318W, strain mcm21, active compounds read low 0.976 | locus YDR334W, strain swr1, active compounds read low 0.975 | locus YDR335W, strain msn5, active compounds read low 0.968 | locus YDR363W, strain ESC2, active compounds read low 1.01 | locus YDR388W, active compounds read low 0.995 | locus YDR392W, strain spt3, active compounds read low 0.842 | locus YDR502C, strain sam2, active compounds read low 0.986 | locus YEL003W, strain gim4, active compounds read low 0.982 | locus YEL037C, strain rad23, active compounds read low 0.974 | locus YEL061C, strain CIN8 (second series), active compounds read low 0.975 | locus YEL061C, strain CIN8, active compounds read low 1.01 | locus YER002W, strain NOP16, active compounds read low 0.987 | locus YER015W, strain faa2, active compounds read low 0.988 | locus YER016W, strain bim1, active compounds read low 0.948 | locus YER110C, active compounds read low 0.984 | locus YER111C, strain swi4, active compounds read low 0.964 | locus YER155C, strain BEM2 (second series), active compounds read low 0.945 | locus YER155C, strain BEM2, active compounds read low 0.993 | locus YER167W, strain BCK2, active compounds read low 0.971 | locus YFR010W, strain ubp6, active compounds read low 1 | locus YGL078C, strain dbp3, active compounds read low 0.988 | locus YGL086W, strain mad1, active compounds read low 0.995 | locus YGL167C, strain pmr1, active compounds read low 0.98 | locus YGL173C, strain kem1, active compounds read low 0.993 | locus YGL227W, strain vid30, active compounds read low 0.981 | locus YGL240W, strain doc1, active compounds read low 1.01 | locus YGL248W, strain PDE1, active compounds read low 1.01 | locus YGL253W, strain hxk2, active compounds read low 0.98 | locus YGR078C, strain PAC10, active compounds read low 1.04 and 1.02 | locus YGR135W, strain pre9, active compounds read low 0.953 | locus YGR252W, strain gcn5, active compounds read low 0.991 | locus YHR013C, strain ard1, active compounds read low 0.984 | locus YHR027C, strain rpn1, active compounds read low 1 | locus YHR030C, strain SLT2, active compounds read low 0.988 and 1.03 | locus YHR079C, strain IRE1 (second series), active compounds read low 0.985 | locus YHR079C, strain IRE1, active compounds read low 1.06 | locus YHR094C, strain hxt1, active compounds read low 0.993 | locus YHR129C, strain ARP1, active compounds read low 0.991 | locus YHR142W, strain chs7, active compounds read low 0.948 | locus YHR200W, strain rpn10, active compounds read low 0.982 | locus YIL066C, strain RNR3, active compounds read low 1.01 | locus YIL073C, strain SPO22, active compounds read low 0.867 | locus YIL125W, strain kgd1, active compounds read low 0.998 | locus YIR030C, strain dcg1, active compounds read low 0.98 | locus YJL092W, strain hpr5, active compounds read low 0.99 | locus YJL095W, strain BCK1 (second series), active compounds read low 0.968 | locus YJL095W, strain BCK1, active compounds read low 1.03 and 1.01 | locus YJL115W, strain asf1, active compounds read low 0.967 | locus YJL129C, strain trk1, active compounds read low 0.931 | locus YJL134W, strain LCB3, active compounds read low 0.987 | locus YJL154C, strain vps35, active compounds read low 0.967 | locus YJL164C, strain tpk1, active compounds read low 0.975 | locus YJL166W, strain qcr8, active compounds read low 0.998 | locus YJL168C, strain set2, active compounds read low 0.999 | locus YJL187C, strain SWE1 (second series), active compounds read low 1.02 | locus YJR043C, strain POL32, active compounds read low 1.01 | locus YJR066W, strain TOR1, active compounds read low 0.956
